# Assay results from PubChem BioAssay (NCATS).
# Inconclusive results are not listed. Unmarked numbers belong to inactive results. Calls of active or inactive are those of the source. The call rests on the fitted dose curve; in most records, active means well fitted curve in the direction sought with a large enough effect; inconclusive means small, poorly fitted or top-dose-only effect, or another doubt; inactive means no such curve, though single readings can be large; an effect the other way counts as inactive or inconclusive.
# Assays:
# [1] = Quantitative High-Throughput drug screen in 47 multiple myeloma cell lines against the NCATS MIPE library collection: KMS12BM_JCRB cell viability assay (AID 1918971); further: nearly all actives have a fitted effect of over 35% in size
# Outline: (§1)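 Myeloma cell lines, 500 cells per well, exposed to MIPE 4.0 library compounds for 48 h at 37C, 5% CO2. Viability from ATP by CellTiter-Glo luminescence; normalised to DMSO (100%) and media-only (0%) wells.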
# [2] = Quantitative High-Throughput drug screen in 47 multiple myeloma cell lines against the NCATS MIPE library collection: KMS12PE_JCRB cell viability assay (AID 1918972); further: nearly all actives have a fitted effect of over 30% in size
# Outline: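 CellTiter-Glo luminescence (ATP) after 48 h compound exposure, 37C/5% CO2; 500 cells/well; MIPE 4.0 approved/investigational drugs pinned in; DMSO = 100%, media only = 0% viability.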
# [3] = Quantitative High-Throughput drug screen in 47 multiple myeloma cell lines against the NCATS MIPE library collection: MMM1_PLB cell viability assay (AID 1918976); further: nearly all actives have a fitted effect of over 35% in size
# Outline: (§2)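 500 cells/well; MIPE 4.0 drugs pin-transferred; 48 h, 37C, 5% CO2. CellTiter-Glo, 5 min RT, luminescence. Controls: DMSO 100%, media 0%.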
# [4] = Quantitative High-Throughput drug screen in 47 multiple myeloma cell lines against the NCATS MIPE library collection: MM1S_ATCC cell viability assay (AID 1918980); further: nearly all actives have a fitted effect of over 45% in size
# Outline: as §2
# [5] = Quantitative High-Throughput drug screen in 47 multiple myeloma cell lines against the NCATS MIPE library collection: MM1R_ATCC cell viability assay (AID 1918981); further: nearly all actives have a fitted effect of over 35% in size
# Outline: as §2
# [6] = Quantitative High-Throughput drug screen in 47 multiple myeloma cell lines against the NCATS MIPE library collection: LP1_DSMZ cell viability assay (AID 1918982); further: nearly all actives have a fitted effect of over 35% in size
# Outline: as §2
# [7] = Quantitative High-Throughput drug screen in 47 multiple myeloma cell lines against the NCATS MIPE library collection: KMS28PE_JCRB cell viability assay (AID 1918983); further: nearly all actives have a fitted effect of over 35% in size
# Outline: as §2
# [8] = Quantitative High-Throughput drug screen in 47 multiple myeloma cell lines against the NCATS MIPE library collection: L363_DSMZ cell viability assay (AID 1918984); details: L363 myeloma viability, CellTiter-Glo ATP luminescence, 48 h; viability (% of control): at 45.8 µM (top of the series); further: nearly all actives have a fitted effect of over 40% in size
# Outline: as §2
# [9] = Quantitative High-Throughput drug screen in 47 multiple myeloma cell lines against the NCATS MIPE library collection: OCIMY5_PLB cell viability assay (AID 1918988); further: nearly all actives have a fitted effect of over 65% in size
# Outline: as §2
# [10] = Quantitative High-Throughput drug screen in 47 multiple myeloma cell lines against the NCATS MIPE library collection: OPM1_PLB cell viability assay (AID 1918989); further: nearly all actives have a fitted effect of over 40% in size
# Outline: as §2
# [11] = Quantitative High-Throughput drug screen in 47 multiple myeloma cell lines against the NCATS MIPE library collection: SKMM1_PLB cell viability assay (AID 1919863); details: SKMM1 myeloma viability, CellTiter-Glo ATP, 48 h; viability: stronger effect = lower value; further: nearly all actives have a fitted effect of over 35% in size
# Outline: as §2
# [12] = Quantitative High-Throughput drug screen in 47 multiple myeloma cell lines against the NCATS MIPE library collection: KMS21BM_JCRB cell viability assay (AID 1918974); details: ATP luminescence, 48 h; viability: at 45.8 µM (top of the series)
# Outline: (§3)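 Relative luminescence from CellTiter-Glo served as the viability signal, referenced to DMSO-treated (100%) and cell-free medium (0%) controls. Treatment lasted 48 hours at 37C with 500 cells per well.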
# [13] = Quantitative High-Throughput drug screen in 47 multiple myeloma cell lines against the NCATS MIPE library collection: KMS26_JCRB cell viability assay (AID 1918975); further: nearly all actives have a fitted effect of over 45% in size
# Outline: as §1
# [14] = Quantitative High-Throughput drug screen in 47 multiple myeloma cell lines against the NCATS MIPE library collection: MOLP8_DSMZ cell viability assay (AID 1918977); further: nearly all actives have a fitted effect of over 45% in size
# Outline: as §2
# [15] = Quantitative High-Throughput drug screen in 47 multiple myeloma cell lines against the NCATS MIPE library collection: KMS34_JCRB cell viability assay (AID 1918985); further: nearly all actives have a fitted effect of over 40% in size
# Outline: as §2
# [16] = Quantitative High-Throughput drug screen in 47 multiple myeloma cell lines against the NCATS MIPE library collection: OCIMY7_PLB cell viability assay (AID 1918987); details: OCI-MY7 myeloma viability, CellTiter-Glo ATP, 48 h; viability (% of DMSO): at 45.8 µM (top of the series); further: nearly all actives have a fitted effect of over 65% in size
# Outline: as §2
# [17] = Quantitative High-Throughput drug screen in 47 multiple myeloma cell lines against the NCATS MIPE library collection: KMS20_JCRB cell viability assay (AID 1918973); further: nearly all actives have a fitted effect of over 45% in size
# Outline: as §3
# [18] = Quantitative High-Throughput drug screen in 47 multiple myeloma cell lines against the NCATS MIPE library collection: NCIH929_DSMZ cell viability assay (AID 1918978); further: nearly all actives have a fitted effect of over 35% in size
# Outline: as §2
# [19] = Quantitative High-Throughput drug screen in 47 multiple myeloma cell lines against the NCATS MIPE library collection: OCIMY1_PLB cell viability assay (AID 1918979); further: nearly all actives have a fitted effect of over 35% in size
# Outline: as §2
# [20] = Quantitative High-Throughput drug screen in 47 multiple myeloma cell lines against the NCATS MIPE library collection: U266_ATCC cell viability assay (AID 1919864); further: nearly all actives have a fitted effect of over 35% in size
# Outline: as §2
# Potency means the concentration at half of the fitted maximal effect.
Structure (SMILES),Potency [1],Potency [2],Potency [3],Potency [4],Potency [5],Potency [6],Potency [7],Potency [8],Potency [9],Potency [10],Potency [11],Potency [12],Potency [13],Potency [14],Potency [15],Potency [16],Potency [17],Potency [18],Potency [19],Potency [20]
O=C(CCCN1CCN(c2ccc(F)cc2)CC1)NC1c2ccccc2CSc2ccccc21 (configuration not stated),11.8 µM (active),4.18 µM (active),5.9 µM (active),10.5 µM (active),18.7 µM (active),2.96 µM (active),11.8 µM (active),4.69 µM (active),16.6 µM (active),10.5 µM (active),5.9 µM (active),,,,,,,,,
CCC(=O)N1CCN(c2ccc(-n3c(=O)ccc4cnc5ccc(-c6cnc7ccccc7c6)cc5c43)cc2C(F)(F)F)CC1,0.0047 µM (active),,,0.0662 µM (active),0.0372 µM (active),,,,,0.0132 µM (active),0.0148 µM (active),0.0372 µM (active),0.0743 µM (active),0.0332 µM (active),0.0059 µM (active),16.6 µM (active),,,,
COc1ccc(-c2ccc3ncc4c(c3c2)n(-c2ccc(N3CCNCC3)c(C(F)(F)F)c2)c(=O)n4C)cn1,0.332 µM (active),,0.0074 µM (active),,,,0.0066 µM (active),,0.0469 µM (active),inactive,0.526 µM (active),,0.0083 µM (active),,,0.0059 µM (active),0.0066 µM (active),,,
c1ccc(-c2oc3ncnc(NC[C@@H]4CCCO4)c3c2-c2ccccc2)cc1,23.5 µM (active),,20.9 µM (active),18.7 µM (active),23.5 µM (active),,,,14.8 µM (active),13.2 µM (active),,,18.7 µM (active),,,,,inactive,inactive,16.6 µM (active)
CCOC(=O)c1c(CSc2ccccc2)n(C)c2cc(Br)c(O)c(CN(C)C)c12,18.7 µM (active),,18.7 µM (active),20.9 µM (active),,,18.7 µM (active),20.9 µM (active),16.6 µM (active),5.26 µM (active),6.62 µM (active),,11.8 µM (active),,11.8 µM (active),,,inactive,16.6 µM (active),
CN(C)c1ccc(-c2nc3ncc(Cl)c(N4CCN(CC(=O)Nc5nccs5)CC4)c3[nH]2)cc1,4.18 µM (active),,9.35 µM (active),,3.72 µM (active),inactive,5.26 µM (active),inactive,5.26 µM (active),,14.8 µM (active),,5.9 µM (active),,2.96 µM (active),1.66 µM (active),,inactive,,
C=C1[C@H](n2cnc3c(=O)[nH]c(N)nc32)C[C@H](O)[C@H]1CO,0.418 µM (active),,3.72 µM (active),14.8 µM (active),5.9 µM (active),,,,,2.35 µM (active),,1.32 µM (active),inactive,,,1.18 µM (active),,20.9 µM (active),inactive,14.8 µM (active)
CCCCCCCCCCCCCC(=O)N[C@H](CO)[C@H](O)c1ccc([N+](=O)[O-])cc1,23.5 µM (active),,,,18.7 µM (active),,16.6 µM (active),,,26.4 µM (active),7.43 µM (active),,,,,16.6 µM (active),23.5 µM (active),23.5 µM (active),inactive,inactive
CO[C@H]1/C=C\O[C@@]2(C)Oc3c(C)c(O)c4c(O)c(c(C=NN5CCN(C6CCCC6)CC5)c(O)c4c3C2=O)NC(=O)C(C)=CC=C[C@H](C)[C@H](O)[C@@H](C)[C@@H](O)[C@@H](C)[C@H](OC(C)=O)[C@H]1C,6.62 µM (active),,5.26 µM (active),0.296 µM (active),0.187 µM (active),1.87 µM (active),0.418 µM (active),,0.418 µM (active),0.264 µM (active),7.43 µM (active),,20.9 µM (active),,2.96 µM (active),,,0.105 µM (active),9.35 µM (active),16.6 µM (active)
CN1CCc2c(n(Cc3ccc(C(=O)NO)cc3)c3ccccc23)C1,18.7 µM (active),,14.8 µM (active),16.6 µM (active),18.7 µM (active),,14.8 µM (active),,16.6 µM (active),,5.9 µM (active),,14.8 µM (active),,16.6 µM (active),4.18 µM (active),,16.6 µM (active),18.7 µM (active),26.4 µM (active)
O=C(c1ccc(F)c(F)c1Nc1ccc(I)cc1F)N1CC(O)([C@H]2CCCCN2)C1,23.5 µM (active),,,18.7 µM (active),23.5 µM (active),,18.7 µM (active),1.66 µM (active),18.7 µM (active),11.8 µM (active),16.6 µM (active),,23.5 µM (active),,,inactive,0.372 µM (active),14.8 µM (active),,23.5 µM (active)
CC[C@@H]([C@H](C)O)n1ncn(-c2ccc(N3CCN(c4ccc(OCC5CO[C@@](Cn6cncn6)(c6ccc(F)cc6F)C5)cc4)CC3)cc2)c1=O (some centres not stated),16.6 µM (active),,16.6 µM (active),inactive,,,,,18.7 µM (active),inactive,,,,,,,inactive,,,inactive
Cc1cccc2c1CC[C@H](CN1CCC(c3c(Cl)cccc3Cl)CC1)C[C@@H]2O,16.6 µM (active),,18.7 µM (active),,,,,,2.64 µM (active),,,,,,,,20.9 µM (active),,,
CO[C@H]1O[C@@H]2O[C@@]3(C)CC[C@@H]4[C@@H](C)CC[C@@H]([C@H]1C)[C@@]24OO3,3.32 µM (active),,3.72 µM (active),inactive,10.5 µM (active),,4.18 µM (active),,,6.62 µM (active),,,inactive,,,0.743 µM (active),,0.833 µM (active),inactive,inactive
